The results in this text go back to PubChem BioAssay (EPA / NIEHS).

Calls of active or inactive are those of the source. The calls were made as follows: active = hit-call score of the fitted dose curve at least 0.9, where 1 is the maximum; inactive = score below 0.9.

Read-out in the test: Tumor necrosis factor receptor superfamily member 6 (Homo sapiens) (UniProt P25445)
The test is described as follows: LTEA_HepaRG_FAS: Life Technologies and Expression Analysis (LTEA) Assay for Fas cell surface death receptor (FAS) using HepaRG (AID 2283447). Conditions: mRNA level, 48 h; actives raise or lower the signal. The method, then:
LTEA_HepaRG is a cell based, multiplexed-readout assay that uses HepaRG, a human liver cell line, with measurements taken at 48 hours after chemical dosing on a 96-well plate.LTEA_HepaRG_FAS is one of 102 assay component(s) measured in the LTEA HepaRG cell culture assay. It is a marker of Cell proliferation, survival, death.Data from the assay component LTEA_HepaRG_FAS was analyzed into 1 endpoint. This assay endpoint, LTEA_HepaRG_FAS, was analyzed with bidirectional fitting relative to DMSO as the negative control and baseline of activity. Using a type of inducible reporter, measures of mRNA induction for gain or loss-of-signal activity can be used to understand regulation of transcription factor activity. To generalize the intended target to other relatable targets, this assay endpoint is annotated to the cytokine receptor intended target family, where the subfamily is TNF receptor.
A total of 1060 chemcials from the ToxCast library were tested in eight-point concentration-response experiments. Cell culture and cytotoxicity assays were conducted at Thermo Fisher Scientific's Custom Services facility (Madison, WI). A single lot of human HepaRG cells (Thermo Fisher Scientific, Frederick, MD) was used for the cell culture experiments. 96-well format collagen type I coated plates of human HepaRG cells were prepared using established methods. Briefly, cryopreserved HepaRG cells were thawed, plated at a density of approximately 100,000 cells/well in HepaRG Thaw, Plate, and General Purpose media (HPRG770, Thermo Fisher Scientific), and incubated for 48 hours. 0.5% DMSO was selected as vehicle control to balance the requisite need of DMSO in HepaRG cultures to maintain differentiation (for example, baseline metabolism, proportions of hepatocytes vs. cholangiocytes), while enabling further hepatic receptor pathway activation (for example, PXR and CAR) in response to chemical exposure. 48 hours after plating, the culture medium was replaced with HepaRG Serum-Free Incudtion Media. Cells were exposed to each test chemical in duplicate and maintained in CO2 incubators for another 48 hours. Chemical plates were thawed to room temperature and 200x concentrations of treatment groups were prepared. 8-point conentration-reponse curves were made with the highest exposure at 100 uM, followed by half-log dilutions, all in 0.5% DMSO. Each test plate contained variouse controls, induction positive controls (1mM phenobarbital), cytotoxicity positive controls ([…] aflatoxin B1), vehicle controls (0.5% DMSO), and total lysis controls (0.5% DMSO). Cell morphology images were taken using an Essen IncuCyte FLR automated microscope, with six 96-well plates imaged in about 24 minutes. Images were captured and exported and JPEG files. Spent culture media was transfered to black-well plates for the LDH assay, and remaining media was sorted at -80 C for later use. Cells were treated with RLT buffer and frozen until shipped for gene expression analysis. Total RNA was isolated from the cell suspension in 75 uL of Buffer RLT (Qiagen, Germantown, MD 20874) by Quintiles/Expression Analysis (Durham, NC) using a custom isolation procedure. Total RNA from each plate well was transferred to a preamplification plate. Fluidigm's 96.96 Dynamic ArrayTM (Fluidigm, Amsterdam, the Netherlands) technology was used for gene expression analyses by quantitative reverse transcription polymerase chain reaction (qRT-PCR, performed by Quintiles/Expression Analysis, Durham, NC)89. Standard TaqManTM Assays (Applied Biosystems/ThermoFisher Scientific, Foster City, CA) were used to assess the expression of 93 genes selected based on their selectivity and sensitivity to important hepatic receptors known to be modulated by environmental chemicals; importance in human hepatocyte functionality; and hepatotoxicity. […]
For the compound `CCOC(=O)COc1cc(-c2nn(C)c(OC(F)F)c2Cl)c(F)cc1Cl`, the outcome was inactive.
In the case of `Cc1nn(-c2cc(NS(C)(=O)=O)c(Cl)cc2Cl)c(=O)n1C(F)F`, the compound was called inactive.
With `CC(COc1ccc(Oc2ccccc2)cc1)Oc1ccccn1` (stereo not given), the result was inactive.
For `COP(=O)(NC(C)=O)SC` (stereo not given), the compound was classed as inactive.
Under `CCc1cccc(C)c1N(C(=O)CCl)C(C)COC` (stereo not given) stands “inactive”; under `C#CCC1=C(C)C(OC(=O)C2C(C=C(C)C)C2(C)C)CC1=O` (stereo not given), “inactive”; under `CC(C)N(C(=O)SCC(Cl)=C(Cl)Cl)C(C)C`, “inactive”.
`CNC(=O)Oc1cccc2c1OC(C)(C)O2`: the compound was classed as inactive.
Regarding `COP(=O)(OC)SCn1c(=O)oc2cc(Cl)cnc21`, the compound was classed as inactive.
Consider `C[Si](Cn1cncn1)(c1ccc(F)cc1)c1ccc(F)cc1`, for which the result was inactive.
Consider `CCOP(=S)(OCC)OC(Cl)C(Cl)(Cl)Cl` (stereo not given), for which the compound was called inactive.
As to `COc1ccc(C(=CC(=O)N2CCOCC2)c2ccc(Cl)cc2)cc1OC`, the compound was classed as inactive.
Consider `CCc1cccc(CC)c1N(COC)C(=O)CCl`, for which the result was inactive.
Regarding `CCC(CC)Nc1c([N+](=O)[O-])cc(C)c(C)c1[N+](=O)[O-]`, the call was inactive.
Take `CCOP(=S)(OCC)Oc1cc(C)nc(C(C)C)n1`: the compound was classed as inactive.
With `CCC(=O)Nc1ccc(Cl)c(Cl)c1`, the call was inactive.
Turning to `CC(Oc1cccc(Cl)c1)C(=O)O` (stereo not given), the outcome was inactive.
`CC[C@H](C)[C@H]1O[C@]2(C=C[C@@H]1C)C[C@@H]1C[C@@H](C/C=C(\C)[C@@H](O[C@H]3C[C@H](OC)[C@@H](O[C@H]4C[C@H](OC)[C@@H](NC)[C@H](C)O4)[C@H](C)O3)[C@@H](C)/C=C/C=C3\CO[C@@H]4[C@H](O)C(C)=C[C@@H](C(=O)O1)[C@]34O)O2`: the compound was called inactive.
With `O=C(O)c1cc(Oc2ccc(C(F)(F)F)cc2Cl)ccc1[N+](=O)[O-]`, the result was inactive.
In the case of `O=[N+]([O-])c1cc(C(F)(F)F)c(Cl)c([N+](=O)[O-])c1Nc1ncc(C(F)(F)F)cc1Cl`, the compound was classed as inactive.
Regarding `CCOP(=S)(OCC)Oc1ccc([N+](=O)[O-])cc1`, the compound was called inactive.
The value for `Nc1nc(N)nc(NC2CC2)n1` was “inactive”; that for `CCC(=NOC/C=C/Cl)C1=C(O)CC(C2CCOCC2)CC1=O` (stereo not given) was “inactive”; that for `CNC(=O)ON=C(SC)C(=O)N(C)C` was “inactive”.
On to `COc1cccc(C(=O)NN(C(=O)c2cc(C)cc(C)c2)C(C)(C)C)c1C`, for which the compound was classed as inactive.
On to `CCCCN(CC)c1c([N+](=O)[O-])cc(C(F)(F)F)cc1[N+](=O)[O-]`, for which the call was inactive.
The value for `CCNc1nc(Cl)nc(NC(C)(C)C#N)n1` was “inactive”; that for `CC1(C(=O)Nc2ccc(O)c(Cl)c2Cl)CCCCC1` was “inactive”; that for `CC(C1CC1)C(O)(Cn1cncn1)c1ccc(Cl)cc1` (stereo not given) was “inactive”.
For the compound `CN(C)[C@@H]1C(=O)C(C(N)=O)=C(O)[C@@]2(O)C(=O)C3=C(O)c4c(O)cccc4[C@@](C)(O)[C@H]3[C@H](O)[C@@H]12`, the call was inactive.
As to `CCCCOC(=O)c1ccccc1C(=O)O`, the compound was called inactive.
As for `C[N+]1(C)CCCCC1`, the compound was classed as inactive.
With `CCOC(=O)CC(SP(=O)(OC)OC)C(=O)OCC` (stereo not given), the outcome was inactive.
In the case of `CCCOc1nn(C(=O)NS(=O)(=O)c2ccccc2C(=O)OC)c(=O)n1C`, the call was inactive.
For the compound `CC(C)=CC1C(C(=O)OCN2C(=O)C3=C(CCCC3)C2=O)C1(C)C` (stereo not given), the outcome was inactive.
For the compound `CCCCSP(=O)(SCCCC)SCCCC`, the compound was called inactive.
Take `O=c1ccc(=O)[nH][nH]1`: the outcome was inactive.
For `CSc1nc(NC(C)C)nc(NC(C)C)n1`, the call was inactive.
`CCOP(=S)(OCC)Oc1ccc2c(C)c(Cl)c(=O)oc2c1`: the compound was called inactive.
As to `CCOP(=O)(OCC)Oc1cc(C)nc(C(C)C)n1`, the call was inactive.
